GLP1R cytotox – cytotoxic in the GLP-1 receptor inverse agonist counter-screen; HEK293 cAMP-luciferase reporter cells, luminescence, 24 h; Potency, µM (titrated, usually from 38.3 µM), without a hit: at the highest dose activity change, negative = inhibition, most hits filed as inhibitors; 410,000 compounds, 0.13% hits;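 note: loss of luciferase light is scored as toxicity; potency is the fitted concentration of half-maximal effect; % is set by controls: 0 for no effect and ±100 for the full control effect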
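Compound-treated cells are incubated 24 hr at 37 deg C under 5% CO2 after a 12 hour attachment period, then luciferase detection reagent is added and luminescence is measured following 12 min at room temperature; lowered signal indicates toxicity.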
hERG WT inh – inhibitors of human wildtype KCNH2 potassium channel; Q12809; U2OS, BacMam KCNH2, thallium flux FluxOr; hits give low values; activity change, % at 1.84 µM; 340,000 compounds, 0.37% hits; AID 720551;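 active = maximum activity change below -70%; inconclusive = maximum activity change between -70% and -50%; inactive = maximum activity change above -50%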; note: % is set by controls: 0 for no effect and ±100 for the full control effect
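U2OS cells transduced with wild-type KCNH2 virus are loaded with FluxOr dye for 45 min, and thallium flux is measured in kinetic reads before and after stimulation buffer. Rate constants are normalized to DMSO controls.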
GLP-1R inv ag – inverse agonists of human GLP-1 receptor | P43220 | HEK293 GLP-1R CRE-luciferase, luminescence, 24 h; GLP-1R form is constitutively active | Potency, µM (highest dose often 38.3 µM), without a hit: top-dose activity change, negative = inhibition, hits mostly inhibitors | 410,000 compounds, 1.6% hits | AID 624417; note: potency is the fitted concentration of half-maximal effect; % is set by controls: 0 for no effect and ±100 for the full control effect; nearly all actives have a fitted effect of over 55% in size
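Seeding at 200 cells/uL, 12 h culture, 24 hr compound treatment, then luciferase reagent and a luminescence read; cells are HEK293 stably expressing a constitutively active GLP-1R plus cAMP-responsive luciferase.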
KCNH2 3.1 block – inhibitors of human KCNH2 3.1 potassium channel isoform; U2OS KCNH2 3.1, thallium flux FluxOr; hits give low values; activity change, % (tested at about 1.8 µM); 340,000 compounds, 0.95% hits; AID 720553;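 active = maximum activity change below -70%; inconclusive = maximum activity change from -70% to -50%; inactive = maximum activity change above -50%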;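 note: thallium influx rate constant from kinetic fluorescence after stimulation buffer; % is set by controls: 0 for no effect and ±100 for the full control effect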
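Measured as rate of thallium-driven FluxOr signal in transduced U2OS cells carrying the 3.1 channel, read kinetically for 2 min upon stimulation; values are rate constants scaled to DMSO control wells.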
GLS inhibitor – inhibitors of human glutaminase (GLS) | GLS enzymatic activity, qHTS titration | 410,000 compounds, 0.21% hits | AID 624170 | O94925 | Potency, µM (series often up to 45.5 µM), without a hit: at the top dose activity change, negative = inhibition, usual class: inhibitors; note: potency is the fitted concentration of half-maximal effect; % is set by controls: 0 for no effect and ±100 for the full control effect
Target sequence (O94925 whole entry, looked up): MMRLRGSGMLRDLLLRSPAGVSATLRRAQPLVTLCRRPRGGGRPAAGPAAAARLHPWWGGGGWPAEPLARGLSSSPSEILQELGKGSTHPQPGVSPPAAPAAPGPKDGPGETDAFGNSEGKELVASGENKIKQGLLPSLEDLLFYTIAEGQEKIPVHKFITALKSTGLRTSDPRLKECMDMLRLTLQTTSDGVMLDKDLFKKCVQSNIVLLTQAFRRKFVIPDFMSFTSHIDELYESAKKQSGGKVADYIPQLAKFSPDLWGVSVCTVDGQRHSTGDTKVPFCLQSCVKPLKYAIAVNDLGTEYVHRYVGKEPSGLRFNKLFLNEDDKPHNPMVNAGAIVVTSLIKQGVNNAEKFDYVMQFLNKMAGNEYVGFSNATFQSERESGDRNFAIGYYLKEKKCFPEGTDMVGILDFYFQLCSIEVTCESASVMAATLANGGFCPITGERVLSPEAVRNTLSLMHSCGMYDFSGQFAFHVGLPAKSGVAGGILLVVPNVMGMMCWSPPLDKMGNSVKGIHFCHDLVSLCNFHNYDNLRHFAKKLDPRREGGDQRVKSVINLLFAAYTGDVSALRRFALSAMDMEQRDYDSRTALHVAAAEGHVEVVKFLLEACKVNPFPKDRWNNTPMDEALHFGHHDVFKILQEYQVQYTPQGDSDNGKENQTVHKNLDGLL
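Assay buffer: 45 mM KH2PO4 pH 8.2, 0.02% Tween-20. hKGA acts on L-glutamine (1 mM solution added); product glutamate is reported by an oxidase/peroxidase Amplex Red coupling, with fluorescence taken at baseline and 30 min.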
GLP-1R agonist – agonists of human GLP-1 receptor. P43220. HEK293 GLP-1R CRE-luciferase, luminescence, 4-6 h; cells express a hypersensitive GLP-1R form. Potency, µM (highest dose often 45.6 µM), for the others: at the highest dose activation, actives largely listed as activators. 380,000 compounds, 0.007% hits. AID 624172; note: potency is the fitted concentration of half-maximal effect; % of control where 0% means no effect
An asterisk follows results filed as active; ? = inconclusive; nt = not tested or not shown. Hits are enriched below; roughly 2.8% of the tested compounds scored in any of these assays. Unless noted, calls come from the whole dose curve; as a rule, active = well fitted curve in the direction sought with a large enough effect; inconclusive = small, poorly fitted or top-dose-only effect, or another doubt; inactive = no such curve, though single readings can be large; an effect the other way counts as inactive or inconclusive.

SMILES	GLP1R cytotox	hERG WT inh	GLP-1R inv ag	KCNH2 3.1 block	GLS inhibitor	GLP-1R agonist
COc1ccc(C2=NN(C(=O)CN3CCCCC3)C(c3ccc(C)cc3)C2)cc1 (configuration not stated)	3%	5	?	-3	0%	17%
Cc1cc(C)c(NC(=O)CSC2=Nc3ccccc3C3=NC(CC(=O)NCc4cccs4)C(=O)N23)c(C)c1 (configuration not stated)	-14%	nt	12%	nt	11µM*	nt
CC(NC(=O)c1cc2c(=O)n(C)c3ccccc3c2n1C)c1ccc2c(c1)OCCO2 (configuration not stated)	-4%	-125*	-9%	-27	0%	5%
COC(=O)c1[nH]c2ccc(C)cc2c1NC(=O)C(C)N1CCN(C2CCCCC2)CC1 (configuration not stated)	-1%	-44	-20%	?	29%	-1%
Cc1cc(=O)n(Cc2ccccc2Cl)c2c1c(C)nn2-c1ccccc1	1%	nt	11%	nt	0%	nt
Cc1ccc(C(=O)NC2CCCCCCC2)c(Cl)c1	6%	-2	4µM*	-11	-11%	0%
c1ccc(-n2ncc3c(N4CCCCC4)ncnc32)cc1	4%	-7	4µM*	-2	3%	-5%
COc1cccc(CN2C(=O)N(c3ccc(C)cc3)C(=O)C2CC(=O)Nc2cc(OC)cc(OC)c2)c1 (configuration not stated)	-11%	nt	?	nt	5%	nt
CCN(CC)CCNc1ccc(C)c2sc3ccc(O)cc3c(=O)c12	?	19	10µM*	-23	36%	-27%
CCCCCCN1C[C@H](n2cc(-c3ccc(F)cc3)nn2)[C@@H](O)C[C@@H]1c1ccc(OC)cc1	4%	-6	-31%	-18	13%	-5%
COc1ccc(C2NC(c3ccc(OC)cc3)C(C)C(=O)C2C)cc1 (configuration not stated)	23%	0	?	-2	6%	14%
CCOC(=O)N1CCC(=NNS(=O)(=O)c2cccc([N+](=O)[O-])c2)CC1	2%	-1	0%	-71*	3%	-5%
CCCNC(=O)c1c(CSc2ccc(Cl)cc2)noc1C(=O)NCc1ccccc1	5%	-10	5µM*	-41	0%	2%
CC(C)(C)n1nnnc1C(c1cccs1)N(Cc1ccc(Cl)cc1)CC1CCCO1 (configuration not stated)	-3%	-6	5µM*	-8	0%	1%
Cc1cc(C)c(CN2CCC(CO)(CCOc3ccccc3)CC2)cc1C	?	-35	?	-111*	4%	14%
O=S(=O)(NC1=NCCCCC1)c1cc(F)ccc1F	-2%	-2	2%	12	0%	7%
O=C(CSCc1ccc(F)cc1)N1CCc2c([nH]c3ccccc23)C1c1ccc(F)cc1 (configuration not stated)	-5%	nt	4.5µM*	nt	-1%	nt
CCc1ccc(C(C)NC(=O)c2ccc3c(c2)OCO3)cc1 (configuration not stated)	-3%	-7	11µM*	4	-1%	12%
CCOCCCn1c(SCC(=O)Nc2ccc(C)cc2)nc2ccccc2c1=O	-13%	nt	-27%	nt	-9%	nt
Cc1ccc(S(=O)(=O)N2CCN(C(=O)c3cc4c(s3)CCCC4)CC2)c(C)c1	-2%	2	-14%	-2	-14%	-2%
COc1cc(C(=O)Oc2ccccc2/C=N/NC(=O)c2ccc(Cl)cc2)cc(OC)c1OC	-26%	-2	2.8µM*	9	-3%	1%
Cc1ccc(N(c2ncnc(N)c2[N+](=O)[O-])C2CCCCC2)cc1	-13%	14	0%	-86*	-2%	-2%
CCn1c2c(c(=N)c3c1CCC3)CCC2	27%	0	0%	-88*	0%	2%
O=C(Nc1ccccc1-c1ccccc1)C12CC3CC(CC(C3)C1)C2	1%	-3	2µM*	-25	6%	2%
COc1cccc(NC(=O)CSCn2nnc3c(=O)[nH]c(Cc4ccc(F)cc4)nc32)c1	4%	nt	20%	nt	1%	nt
SMILES	GLP1R cytotox	hERG WT inh	GLP-1R inv ag	KCNH2 3.1 block	GLS inhibitor	GLP-1R agonist
Cc1nnc(SCC(=O)Nc2ccc(Br)cc2)[nH]c1=O	-3%	nt	10%	nt	-10%	nt
Clc1ccc(CSc2ncnc3c2ncn3C2CCCCO2)cc1 (configuration not stated)	0%	-4	11µM*	-43	-4%	31%
Cc1ccc(N2C(=O)CS(=O)(=O)C23C(=O)N(Cc2cccc(F)c2)c2ccccc23)cc1Cl (configuration not stated)	2%	nt	?	nt	6%	-1%
COc1ccc(/C=N/N2CCN(Cc3ccccc3)CC2)cc1	-13%	6	?	23	11%	-4%
Cc1ccc(NC(=O)Cn2cc(S(=O)(=O)N3CCCC3)c(S(=O)(=O)N3CCCC3)c2)c(C)c1	-3%	nt	9%	nt	0%	nt
COC(=O)c1ccc(NC(=O)CCc2c(C)nc3c(c(C)nn3C(C)(C)C)c2C)cc1	1%	nt	-5%	nt	1%	-1%
COc1ccc(NS(=O)(=O)c2ccc3[nH]c4c(c3c2)CCCCCC4)cc1	-4%	nt	?	nt	-3%	nt
Cc1c(-c2ccnc3cc(C(=O)O)nn23)cnn1C	6%	-8	5%	5	7.9µM*	-2%
COc1ccc(N(CC(=O)Nc2cc(Cl)ccc2C)S(=O)(=O)c2c(C)n[nH]c2C)cc1	?	12	4.5µM*	2	-1%	-4%
COc1ccccc1CNC(=O)CCCn1nc(C)c2sc3ccccc3c2c1=O	2%	nt	3%	nt	-4%	nt
O=c1ccc(-c2ccc(S(=O)(=O)Nc3cccc([N+](=O)[O-])c3)s2)n[nH]1	-3%	6	171%	23	5%	5%
COCCNC(=S)N/N=C(\C)c1cc2ccccc2o1	7.9µM*	10	?	-15	22%	8%
CC1CCCCN1Cc1c(O)ccc2c(=O)c(-c3ccc(Cl)cc3)c(C(F)(F)F)oc12 (configuration not stated)	-14%	nt	-14%	nt	5%	20%
Nc1ncnc2c1ncn2[C@@H]1O[C@H](CNC(=O)OC[C@@H](N)Cc2ccccc2)[C@@H](O)[C@H]1O	1%	nt	33%	nt	?	0%
Cc1cc(C)c(S(=O)(=O)NC2CC(C)(C)NC(C)(C)C2)cc1Br	-10%	3	11µM*	1	-16%	-1%
CCc1cccc(NC(=O)Cn2c(=O)n(-c3ccccc3C)c(=O)c3c2c2cc(C)ccc2n3C)c1	-1%	nt	1%	nt	9%	0%
